These results are taken from ChEMBL document CHEMBL3988442, “University of Dundee, Small-Polar-MMV Screening Library” (2021).

Hit rate of the full screen: of about 67,000 compounds, about 300 (0.45%) showed an effect of 50% or more. This excerpt belongs to a sample that is enriched for strong results.

This test deals with Polyketide synthase Pks13 (Mycobacterium tuberculosis (strain ATCC 25618 / H37Rv)) (UniProt I6X8D2). The experiment in a line: Mycobacterium tuberculosis Polyketide synthase 13 Thioesterase (PKS13). The settings on record: 30 µM. The arrangement: scale not given: in the data most compounds retested in dose-response had high values. It counts as functional.
Polyketide synthase Pks13 (Mycobacterium tuberculosis (strain ATCC 25618 / H37Rv)), sequence (I6X8D2 whole entry): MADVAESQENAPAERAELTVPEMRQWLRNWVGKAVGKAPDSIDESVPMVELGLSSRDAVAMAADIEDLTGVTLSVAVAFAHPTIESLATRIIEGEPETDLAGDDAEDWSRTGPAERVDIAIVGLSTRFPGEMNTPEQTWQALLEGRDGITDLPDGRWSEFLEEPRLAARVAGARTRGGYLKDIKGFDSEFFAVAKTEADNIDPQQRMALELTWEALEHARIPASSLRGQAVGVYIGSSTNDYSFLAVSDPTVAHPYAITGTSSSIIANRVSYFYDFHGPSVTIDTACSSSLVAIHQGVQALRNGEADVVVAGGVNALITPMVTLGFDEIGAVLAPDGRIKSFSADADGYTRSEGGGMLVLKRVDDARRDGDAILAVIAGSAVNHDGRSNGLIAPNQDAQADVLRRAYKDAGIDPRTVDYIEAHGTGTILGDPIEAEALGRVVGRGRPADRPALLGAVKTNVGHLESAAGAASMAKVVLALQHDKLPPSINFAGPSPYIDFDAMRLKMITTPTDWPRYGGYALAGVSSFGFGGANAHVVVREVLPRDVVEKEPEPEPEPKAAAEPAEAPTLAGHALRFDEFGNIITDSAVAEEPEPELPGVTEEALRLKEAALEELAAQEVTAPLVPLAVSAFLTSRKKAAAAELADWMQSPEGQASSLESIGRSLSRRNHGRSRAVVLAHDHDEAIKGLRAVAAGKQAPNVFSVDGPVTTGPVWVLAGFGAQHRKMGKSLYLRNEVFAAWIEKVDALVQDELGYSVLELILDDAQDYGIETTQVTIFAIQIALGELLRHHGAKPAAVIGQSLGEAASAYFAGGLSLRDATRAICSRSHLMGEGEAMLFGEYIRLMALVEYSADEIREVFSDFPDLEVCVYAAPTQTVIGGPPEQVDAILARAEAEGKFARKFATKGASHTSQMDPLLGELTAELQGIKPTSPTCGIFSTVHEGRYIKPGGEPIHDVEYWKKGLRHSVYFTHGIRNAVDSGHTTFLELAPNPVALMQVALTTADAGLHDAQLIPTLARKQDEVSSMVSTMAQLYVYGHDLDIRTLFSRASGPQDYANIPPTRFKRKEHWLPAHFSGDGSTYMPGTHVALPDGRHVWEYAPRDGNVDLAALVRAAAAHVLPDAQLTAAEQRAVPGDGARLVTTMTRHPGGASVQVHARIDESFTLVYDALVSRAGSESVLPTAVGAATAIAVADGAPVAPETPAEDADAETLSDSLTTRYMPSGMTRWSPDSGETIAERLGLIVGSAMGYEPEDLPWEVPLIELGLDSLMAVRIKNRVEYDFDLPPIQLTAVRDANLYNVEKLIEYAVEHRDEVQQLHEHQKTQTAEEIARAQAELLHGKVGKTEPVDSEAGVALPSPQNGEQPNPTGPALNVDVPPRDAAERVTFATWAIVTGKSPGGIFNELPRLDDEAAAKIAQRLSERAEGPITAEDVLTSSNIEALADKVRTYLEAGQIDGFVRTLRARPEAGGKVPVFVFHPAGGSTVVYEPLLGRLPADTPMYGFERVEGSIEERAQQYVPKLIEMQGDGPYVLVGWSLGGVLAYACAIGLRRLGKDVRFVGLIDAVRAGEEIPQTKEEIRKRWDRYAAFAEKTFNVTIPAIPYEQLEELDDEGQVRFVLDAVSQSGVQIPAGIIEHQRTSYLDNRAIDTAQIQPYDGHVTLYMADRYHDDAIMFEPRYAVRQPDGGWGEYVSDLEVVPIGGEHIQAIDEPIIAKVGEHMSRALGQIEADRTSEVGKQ
With `Fc1cccc(CN2C[C@@H]3CN(c4ncccn4)C[C@@H]3C2)c1`, the Percent Effect is -4.52%.

With `O=C(c1ccco1)N1C[C@H]2CCCN(CC3CCOCC3)[C@H]2C1`, the Percent Effect was 0.0598%.

Take `O=C(c1cscn1)N1C[C@@H](Oc2cccnc2)[C@H]2OCCC[C@H]21`: the Percent Effect was 29.5%.

On to `O=S(=O)(c1ccccc1)N1C[C@@H]2COC[C@]2(CN2CCOCC2)C1`, for which the Percent Effect was 27.2%.

For `Cc1ccc(N2CCC(C(O)Cc3ccccc3)CC2)nn1` (centres undefined), the Percent Effect was -23.2%.

Turning to `CCN1CCN(C(=O)c2cnc3c(cnn3C3CCCC3)c2)CC1`, the Percent Effect was 2.83%.

In the case of `COC(=O)C(C)(C)NC(=O)c1cc2sc(N(C)C)nc2s1`, the Percent Effect turned out to be 52.3%.

For the molecule `Cc1cnn(CC2CN(Cc3nnc(C(C)C)o3)CCO2)c1` (centres undefined), the Percent Effect was -12.6%.

With `CCN(Cc1ccccc1)C(=O)c1cc(C2CCCN2C)ccn1` (centres undefined), the Percent Effect was -15.7%.

Take `CCC1=N[C@@]2(CC[C@@H]3CN(S(=O)(=O)CC)C[C@@H]32)C(=O)N1CCOC`: the Percent Effect is -31.3%.

Regarding `COc1ccc(CC(C)Nc2cccc(SC)c2)cc1` (centres undefined), the Percent Effect is 57.2%.

As to `NC(=O)N1CC[C@@H]2O[C@H](COCC(=O)N3CCCC3)CC[C@@H]21`, the Percent Effect came to 9.98%.

`COc1ccc2nc(C3CC3)cc(C(=O)NCCc3nnc[nH]3)c2c1`: the Percent Effect is -11.9%.

As to `Cc1ccc(N2CC[C@@H]3CN(Cc4cc[nH]n4)C[C@@H]3C2)nn1`, the Percent Effect is 3.96%.

`O=C(CCc1cc(Cl)no1)N1CCC(c2cc3ncccc3cn2)CC1`: the Percent Effect was found to be 129%.

With `NC(=O)c1cc(-c2cccc(C(=O)O)c2)cs1`, the Percent Effect is -10.7%.

Turning to `O=C(c1ccco1)N1CCO[C@@H]2CN(c3ccccn3)CC[C@@H]2C1`, the Percent Effect came to 52.6%.

Turning to `CS(=O)(=O)N1CCN2C(=O)N(C3CCCCC3)C[C@H]2C1`, the Percent Effect is 3.48%.

As for `CCN(CC)C(=O)c1ccc(CNc2cncc(-n3cccn3)n2)cc1`, the Percent Effect is -7.79%.

As for `Cc1ccccc1S(=O)(=O)N[C@@H]1CC[C@@H](N2CCNC(=O)C2)[C@@H]1O`, the Percent Effect came out at 53%.

As for `CC(C)=CCN1CCN(C(=O)COc2ccccc2)[C@H]2CS(=O)(=O)C[C@H]21`, the Percent Effect was -8.58%.

Consider `O=C(C1CCOCC1)N1C[C@H](OCc2cccnc2)[C@H]2COC[C@H]21`, for which the Percent Effect is -10.6%.

For `CN1CCc2ccc(NCc3cscn3)cc2C1=O`, the Percent Effect is -2.18%.

Consider `CCCN1CCCC1c1nc(Cc2ccc(F)cc2)no1` (centres undefined), for which the Percent Effect was -12.9%.

Take `Cc1ccnc(OC[C@@]23CCO[C@@H]2CCN(S(C)(=O)=O)C3)n1`: the Percent Effect is -29.2%.

As for `COc1cc2nc(NCc3cc(C)on3)nc(N)c2cc1OC`, the Percent Effect worked out at 78.9%.

As to `CN(C)S(=O)(=O)N1C[C@@H]2CC[C@H](C1)N(C/C=C/c1ccc(F)cc1)C2`, the Percent Effect is -0.937%.

As to `CCCn1c(N2CCCC2)nc2c(C)nn(C)c2c1=O`, the Percent Effect amounted to 67%.

As to `CN(Cc1noc(C(C)(C)C)n1)Cc1ccccc1N1CCCCC1`, the Percent Effect is 1.5%.

`CC(C)N1CCCC(C(=O)N2CCN(c3nsc4ccccc34)CC2)C1` (centres undefined): the Percent Effect turned out to be -2.9%.

With `Cn1ccc(C(=O)N2CCN(c3ncccn3)CC2)cc1=O`, the Percent Effect is 11.1%.

For the molecule `CS(=O)(=O)N1CCCC1c1cccc(Cc2ccccc2F)n1` (centres undefined), the Percent Effect is 51.8%.

On to `CCC[C@H]1CN(S(C)(=O)=O)C[C@@H]1NC(=O)c1ccc(COC)cc1`, for which the Percent Effect turned out to be 125%.

As for `CCc1nnc(Nc2cccc(C3CCN(C(C)=O)CC3)n2)s1`, the Percent Effect stood at 86.9%.

For `CCNC(=O)CCC(=O)N1CCC(Oc2cc(C)ccc2C)CC1`, the Percent Effect was -5.09%.

For the molecule `COCCN1C[C@H]2CN(Cc3cccc(OC(F)(F)F)c3)CCN2C1=O`, the Percent Effect amounted to -30.8%.

Take `Cc1cc(CN2CC[C@H]3C(=O)N(c4ccsc4)CCO[C@H]3C2)no1`: the Percent Effect was -5.2%.

On to `Cc1cccc(CO[C@@H]2CC[C@H]3[C@H]2OCCN3Cc2nccs2)n1`, for which the Percent Effect was -27.1%.

For `CC(C)c1cc(C(=O)N2C[C@H]3CC[C@@H]2CN(Cc2ccccn2)C3)no1`, the Percent Effect is -30.6%.

With `CN1C[C@@H]2CN(C(=O)NCc3ccccc3)CCC[C@]2(C(=O)O)C1`, the Percent Effect is -22.8%.

For `CN(C)c1nccc(N2CCO[C@H]3CN(Cc4ccco4)C[C@H]32)n1`, the Percent Effect is -3.24%.

On to `CC[C@H](C)[C@H](N)C(=O)Nc1nc(-c2cnc(N(C)CCO)nc2)cs1`, for which the Percent Effect was 27.2%.

For `CCC(=O)N1CCCCC[C@@H]2[C@@H]1[C@H](c1cccc(F)c1)CN2C`, the Percent Effect is -27%.

For the molecule `O=C(Cn1ccc2cc(Br)ccc21)NC[C@@H]1CCCN2CCCC[C@H]12`, the Percent Effect is -5.46%.

For the molecule `Cc1ccc(NC(C)(C)c2nnnn2-c2ccc(Cl)cc2)c(C)c1`, the Percent Effect is 43.2%.

On to `OCC1(CCOc2ccccc2)CCN(c2ccc(Cl)cn2)CC1`, for which the Percent Effect was 43.4%.

With `O=C([C@H]1C[C@H]2OCC[C@H]2N(C(=O)c2ccccn2)C1)N1CCCCO1`, the Percent Effect was -25.9%.

Turning to `COCc1noc(-c2ccc(N(C)Cc3ccc(C)o3)nc2)n1`, the Percent Effect stood at 69.6%.

As for `O=C(c1ccccc1)N1C[C@@H]2CC[C@H](C1)N(Cc1cc(F)ccc1Cl)C2`, the Percent Effect was 3.66%.

As to `O=C(c1ccc(COc2ccccc2Cl)o1)N1N=CCC1(O)C(F)(F)F` (centres undefined), the Percent Effect was 37.5%.

Consider `CSc1ncccc1C(=O)N1C[C@H]2CC[C@@H]1CN(c1cnccn1)C2`, for which the Percent Effect is -2.08%.

In the case of `CCOCCC(=O)N1C[C@H]2CC[C@@H]1CN(c1ncccn1)C2`, the Percent Effect turned out to be -26.3%.

For the molecule `c1ccc2oc(CCCN3CCCC3Cn3cncn3)nc2c1` (centres undefined), the Percent Effect was -10.8%.

As to `Cc1nnsc1CN1C[C@H]2CC[C@@H]1CN(Cc1ccccn1)C2`, the Percent Effect came to 2.49%.

For the molecule `Cc1cc(CN2C[C@H]3CCC[C@@]3(COCc3csc(C)n3)C2)no1`, the Percent Effect was -42.7%.

For `O=c1[nH]c(NCCCO)nc2c1C1(CCCC1)Cc1ccccc1-2`, the Percent Effect amounted to 55.4%.

For `CNc1cncc(C2CCCN2C(=O)Cn2c(=O)oc3ccccc32)n1` (centres undefined), the Percent Effect was determined as 130%.

Turning to `Cn1nccc1CCC(=O)N1CCOC(c2cnccn2)C1` (centres undefined), the Percent Effect was 4.28%.

For `O=C1[C@@H]2CN(Cc3cc4ccccc4o3)C[C@]2(C(=O)O)CN1CC1CC1`, the Percent Effect is -17.7%.

On to `O=C(CC1CC1)NC[C@]12COC[C@H]1CN(c1ncc(F)cn1)C2`, for which the Percent Effect is 8.61%.

Consider `COCCN1CCc2cc(C(=O)NCC3CC3)c(NC(C)C)nc2CC1`, for which the Percent Effect stood at 68.2%.

With `O=C(c1ccco1)N1CCO[C@@H]2CN(c3ccccc3)CC[C@@H]2C1`, the Percent Effect was -28.4%.

Consider `COCC(=O)N1CCc2cccc(S(=O)(=O)N3CCOCC3)c2C1`, for which the Percent Effect is -3.94%.

For `O=C(Nc1cccnc1)[C@@H]1C[C@H]2OCC[C@H]2N(Cc2nccs2)C1`, the Percent Effect was -10.3%.

In the case of `O=C(Cc1cnccn1)N1C[C@H]2CC[C@@H]1CN(Cc1cscn1)C2`, the Percent Effect was -24.8%.

Regarding `CCNc1ncc(-c2cc(-c3ccn(C)c3)nc(N)c2C#N)cn1`, the Percent Effect was 5.42%.

Turning to `O=C(CC1CC1)N1C[C@H]2CCN[C@H]2C1`, the Percent Effect amounted to 1.79%.

Take `Cn1ncc2c1C(COCC1CC1)CN(Cc1cccnc1)C2` (centres undefined): the Percent Effect is -43.6%.

With `Cc1nn(C)c2c(=O)n(CC(=O)NC3CCCCC3)ccc12`, the Percent Effect was -9.58%.
